Pol eta inh: inhibitors of human DNA polymerase eta | recombinant Pol eta, fluorescent DNA replication assay | Potency, µM (doses to about 114 µM), without a hit: at the top dose activity change, negative = inhibition, actives largely listed as inhibitors | 390,000 tested, 1.2% active; also: % is scaled to controls: 0 for no effect and ±100 for the full control effect
Target sequence (Q9Y253 whole entry, looked up): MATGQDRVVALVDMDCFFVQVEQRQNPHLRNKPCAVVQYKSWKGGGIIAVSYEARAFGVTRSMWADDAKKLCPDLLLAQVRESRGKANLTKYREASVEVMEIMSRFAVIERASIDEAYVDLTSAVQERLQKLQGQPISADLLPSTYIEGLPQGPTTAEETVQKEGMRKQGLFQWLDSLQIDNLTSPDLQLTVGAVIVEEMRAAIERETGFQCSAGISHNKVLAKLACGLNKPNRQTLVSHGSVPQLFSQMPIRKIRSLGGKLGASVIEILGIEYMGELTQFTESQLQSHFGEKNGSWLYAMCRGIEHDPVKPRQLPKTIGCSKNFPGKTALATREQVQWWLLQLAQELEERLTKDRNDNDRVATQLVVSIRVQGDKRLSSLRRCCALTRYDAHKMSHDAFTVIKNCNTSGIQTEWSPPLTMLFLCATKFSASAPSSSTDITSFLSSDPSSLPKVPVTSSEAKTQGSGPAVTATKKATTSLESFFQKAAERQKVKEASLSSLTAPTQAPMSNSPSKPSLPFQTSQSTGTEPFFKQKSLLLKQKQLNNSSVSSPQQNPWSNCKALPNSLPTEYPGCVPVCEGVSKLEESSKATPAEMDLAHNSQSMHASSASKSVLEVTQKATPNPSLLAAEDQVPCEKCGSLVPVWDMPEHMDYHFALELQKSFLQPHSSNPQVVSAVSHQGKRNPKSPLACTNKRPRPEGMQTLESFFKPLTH
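Pol eta (10 nM) was preincubated with compounds for 15 min at room temperature, after which fluorescent replication substrate (50 nM final) was added to start the reaction. Fluorescence was read kinetically at 0 and 10 min.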
POLI inh: blocks human DNA polymerase iota activity. Pol iota fluorescent replication assay, 10 min. Q9UNA4. 390,000 tested, 1% active. AID 588590. Potency, µM (series often up to 115 µM), without a hit: top-dose activity, negative = inhibition, most hits filed as inhibitors
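Pol iota at 10 nM preincubated 15 min with compounds at room temperature; reaction started with fluorescent substrate, 50 nM final. Fluorescence read kinetically at 0 and 10 min; buffer-only wells as negative control.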
APEX1 inh: APE1 (human) endonuclease inhibition. Potency, µM (doses to about 65.8 µM), without a hit: at the top dose activity change, negative = inhibition, actives largely listed as inhibitors. P27695. AID 2517. 350,000 tested, 0.35% active. recombinant APE1, TAMRA/BHQ-2 abasic DNA cleavage fluorescence;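 also: plate controls were vehicle for no effect and reference inhibitor for full effect; nearly all actives have a fitted effect of over 55% in size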
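Endonuclease cleavage of a quenched abasic-site DNA duplex (50 nM) by APE1 (0.75 nM) was tracked by TAMRA dequenching. Compounds were preincubated with enzyme 15 min at room temperature; data normalized to buffer-only and DMSO wells plus NSC13755 control.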
GLS inhibitor: inhibitors of human glutaminase (GLS) | O94925 | Potency, µM (highest dose often 45.5 µM), for inactives: at the top dose activity change, negative = inhibition, actives largely listed as inhibitors | GLS enzymatic activity, qHTS titration | 410,000 tested, 0.21% active; also: % is scaled to controls: 0 for no effect and ±100 for the full control effect
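Glutamate formation by hKGA was monitored fluorometrically using coupled glutamate oxidase, HRP and Amplex Red. Substrate was added as 1 mM L-glutamine solution; incubation was 30 min at RT after an initial read.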
Pol kappa inh: inhibitors of human DNA polymerase kappa; Q9UBT6; purified Pol kappa, fluorescent DNA synthesis assay, 10 min; Potency, µM (highest dose often 107 µM), without a hit: at the highest dose activity, negative = inhibition, hits mostly inhibitors; 400,000 tested, 0.53% active; also: % is scaled to controls: 0 for no effect and ±100 for the full control effect
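50 nM final substrate added after 15 min RT preincubation of 10 nM Pol kappa with compound; fluorescence read at 0 and 10 min.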
Pol beta inh: blocks human DNA polymerase beta activity; P06746; Pol beta primer extension/strand displacement, fluorescence kinetic; 340,000 tested, 1.3% active; Potency, µM (highest dose often 114 µM), for the others: at the highest dose activity change, negative = inhibition, usual class: inhibitors; also: % is scaled to controls: 0 for no effect and ±100 for the full control effect
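Pol beta (10 nM) and compounds were preincubated 15 min at room temperature, then 50 nM substrate (final) started primer extension/strand displacement. Reads were taken at 0 and 10 min; concentration-response data were fitted to a four-parameter Hill equation.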
PGK validate: blocks T. brucei phosphoglycerate kinase; Potency, µM (doses to about 57.5 µM), without a hit: at the highest dose activity change, negative = inhibition, actives largely listed as inhibitors; shares compounds with Pol kappa inh; 500 tested, 79% active; TbPGK coupled GAPDH assay, Kinase-Glo luminescence; AID 686980; also: % is scaled to controls: 0 for no effect and ±100 for the full control effect; nearly all actives have a fitted effect of over 65% in size
Pol iota confirm: Inhibitors of human DNA polymerase iota, confirmation; shares compounds with Pol kappa inh; Pol iota primer extension, TAMRA/BHQ fluorescence; Potency, µM, most hits filed as inhibitors; 1,500 tested, 77% active; AID 720496
* = called active by the depositor; ? = inconclusive; nt = no result given; [ ] = another dose, or the depositor's remark. This is a sample that favours compounds with a hit; in the whole collection about 2.4% have one here. Calls follow the shape of the dose curve; as a rule, active = well fitted curve in the direction sought with a large enough effect; inconclusive = small, poorly fitted or top-dose-only effect, or another doubt; inactive = no such curve, though single readings can be large; an effect the other way counts as inactive or inconclusive. Potency is read from the fitted curve at half-maximal effect.

SMILES	Pol eta inh	POLI inh	APEX1 inh	GLS inhibitor	Pol kappa inh	Pol beta inh	PGK validate	others
Fc1cc(F)c2nc(Nc3nc4cc5c(cc4s3)OCO5)sc2c1	2.8µM*	?	9%	?	?	?	nt	Pol iota confirm=?
Cc1ccc(CNC(=O)c2nnn(CC(=O)Nc3cccc(C)c3C)c2N)cc1	?	15%	24%	-8%	-10%	?	nt	Pol iota confirm=27*
CN(C)CCCN(C(=O)c1ccc([N+](=O)[O-])s1)c1nc2cc3c(cc2s1)OCCO3	-11%	-1%	32%	15%	-2%	?	nt
CCOC(=O)C1=CCC(c2ccccc2)N(S(=O)(=O)c2ccccc2[N+](=O)[O-])C1 (stereo unspecified)	nt	nt	nt	-10%	nt	nt	nt
O=C(CCn1cnc2ccccc2c1=O)NCc1ccccc1Cl	-12%	9%	nt	?	-5%[60.1 µM]	0%	nt
COc1cc(C(=O)NCc2nnc(SCC(=O)Nc3c(C)cc(C)cc3C)o2)cc(OC)c1OC	-22%	49%	4%	0%	-11%	-2%	nt
Oc1ccc(-c2csc(NCc3ccco3)n2)cc1	-1%	7%	0%	3%	-15%	2%	nt
Cc1cccc(/C(N)=N/OC(=O)c2cccs2)c1	-12%	8%	1%	-6%	-8%	1%	16µM*
CCCCSc1nc(C)c(CC(=O)O)c(=O)[nH]1	-16%	7%	-2%	7%	-3%	24%	nt
CCOc1ccc(-c2nc(SCC(=O)Nc3cc(F)ccc3F)n3[nH]c(=O)cc3n2)cc1	-6%	0%	nt	?	15%	4.5µM*	5.8µM*
O=c1c2sccc2n(Cc2cc(=O)n3ccccc3n2)c(=O)n1-c1ccccc1	-10%	15%	?	-10%	-9%	25%	nt
C/C(=N/NC(=O)c1cc(O)c(O)c(O)c1)c1ccc([N+](=O)[O-])cc1	14µM*	?	3%	44%	13µM*	1.8µM*	?
Cc1cccc(S(=O)(=O)NNC(=O)Cc2cccn2C)c1	-1%	?	1%	0%	5%	25%	nt
COc1cc(/C=N/Nc2nncn2/N=C/c2ccc(O)c(OC)c2)ccc1O	-33%	20µM*	-10%	18%	-8%	2%	?
CCOC(=O)c1[nH]c(C)c(/C(O)=C2\C(=O)C(=O)N(CCN3CCOCC3)C2c2ccco2)c1C (stereo unspecified)	4%	13%	-3%	10%	-9%	8%	nt
O=C(Nc1ccccc1)N(Cc1ccc(F)cc1)c1ccccn1	-18%	16%	nt	4%	4%	0%	nt
Cc1ccc(C(=O)O/N=C(\N)c2ccccn2)c(Cl)c1	0%	6%	0%	-2%	-6%	17%	18µM*
CCOC(=O)Cc1csc(N/N=C/c2ccccc2)n1	-8%	-14%	16%	12%	-3%	31%	nt
COc1cccc(/C=N/Nc2ncccc2[N+](=O)[O-])c1OC	-8%	38%	-6%	12%	-9%	-22%	16µM*
O=C1/C(=C\c2c(NCCOCCO)nc3ccccn3c2=O)SC(=S)N1Cc1ccco1	79µM*	?	?	-1%	?	18µM*	nt	Pol iota confirm=?
CCOC(=O)/C(C(N)=NC)=C(\O)c1ccccc1	-7%	17%	3%	-3%	3%	0%	nt
O=C(N/N=C/c1ccc(Cl)c([N+](=O)[O-])c1)c1ccc2c(c1)OCCO2	?	-24%	nt	-1%	-10%	nt	nt	Pol iota confirm=75*
COC(=O)N/N=C/c1cc(OC)c(O)c([N+](=O)[O-])c1	?	?	?	26%	-32%	15%	nt
CC(=O)c1cccc(NC(=O)c2cc(C)no2)c1	-4%	?	10%	-11%	-4%	27%	nt
CCOc1ccc(/C=N/NC(=O)c2[nH]ncc2Br)c(O)c1	-7%	21%	10%	0%	-1%	23%	18µM*
SMILES	Pol eta inh	POLI inh	APEX1 inh	GLS inhibitor	Pol kappa inh	Pol beta inh	PGK validate	others
N/C(=N\OC(=O)c1ccc2ccccc2c1)c1ccccn1	-13%	11%	-1%	-9%	5%	1%	?
Cc1ncc(CO)c2cc(C(N)=O)c(=Nc3ccccc3)oc12	9%	16%	-3%	0%	-1%	15%	nt
Cc1c(CCO)c(=O)[nH]n1S(=O)(=O)c1cccc(C(F)(F)F)c1	-21%	41%	30%	0%	-20%	8%	nt
O=C(NCc1cccs1)C1CC(c2ccc(Cl)cc2)=NO1 (stereo unspecified)	7%	27%	3%	-3%	1%	-16%	nt
CCOc1ccc(Br)cc1/C=N/O	2%	-2%	-2%	10%	-13%	26%	nt
CC[C@]12c3[nH]c4cc(CCC(=O)N(C)C)ccc4c3CCN1C(=O)[C@@H](CC(=O)NCc1ccc(OC)c(OC)c1)C[C@@H]2C(=O)N1CCN(C(=O)C2CC2)CC1	-10%	10%	0%	2%	14%	nt	nt
Cc1cccc(C)c1NC(=O)CN(C)C(=O)c1cccc(-n2cccc2)c1	10µM*	8.9µM*	?	-16%	?	nt	nt	Pol iota confirm=?
Cc1ccc2c(c1)Oc1ccc([N+](=O)[O-])cc1C(=O)N2	4%	26%	11%	0%	-8%	34%	nt
COc1ccc(-c2nc3sc(CCNC(=O)C(=O)Nc4cccc(NC(C)=O)c4)c(C)n3n2)cc1	?	4%	nt	2%	-1%[60.1 µM]	13µM*	nt	Pol iota confirm=?
COc1cccc(NC(=O)c2ccccc2OCc2c(C)noc2C)c1	-14%	21%	20%	1%	-1%	nt	nt
CCOc1ccc(N/C=C/C(=O)c2ccccc2)c([N+](=O)[O-])c1	-2%	11%	17%	-4%	-17%	45%	15µM*
Cc1noc(C)c1S(=O)(=O)N1CCC(C(=O)NCCC2=CCCCC2)CC1	6%	0%	0%	6%	-19%	2%	nt
O=P(O)(O)CP(=O)(O)O	nt	nt	12%	13%	1%[19.4 µM]	3%	nt
O=C(N/N=C/c1cccc([N+](=O)[O-])c1)c1cc2c(ccc3ccccc32)o1	?	?	2%	-3%	0%	20%	nt	Pol iota confirm=47*
Cc1ccc(Cl)cc1NC(=O)Nc1cn(CC(C)C)c(=O)c2ccccc12	22µM*	?	nt	-5%	-22%	7%	3%
O=C(Nc1ccccc1)Nc1ncc([N+](=O)[O-])s1	-9%	21%	-6%	9%	-8%	-2%	nt
